Reference: publication PMC7862700, “An all-to-all approach to the identification of sequence-specific readers for epigenetic DNA modifications on cytosine”

Experiments:
Assay in all cases: DAPPL (digital affinity profiling via proximity ligation, sequencing); 10 mM Tris-HCl pH 7.5, 50 mM NaCl, 1 mM DTT, 4% glycerol, room temperature, 30 min; GST-TFs on glutathione beads, 16-mer random dsDNA library, 0.1% formaldehyde crosslink after washing; high values mean tight binding
[1] = target: T1, FEV (Homo sapiens, UniProt Q99581 1-238); settings: protein: recombinant; tags: N-terminal GST; dsDNA, one strand shown
T1 sequence: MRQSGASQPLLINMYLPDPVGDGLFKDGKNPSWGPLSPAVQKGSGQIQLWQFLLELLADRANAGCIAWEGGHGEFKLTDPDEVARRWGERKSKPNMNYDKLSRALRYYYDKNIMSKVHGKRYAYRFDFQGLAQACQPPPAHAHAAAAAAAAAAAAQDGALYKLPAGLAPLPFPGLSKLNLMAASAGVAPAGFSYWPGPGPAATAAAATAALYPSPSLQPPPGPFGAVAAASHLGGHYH
In short: (§1)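 Human transcription factors carrying a GST fusion were produced in yeast, bound to glutathione beads, tagged with DNA barcodes and pooled together with a tag-only sample. Each pool was held with 200 nmole of a random double-stranded 16-mer DNA library in Tris/NaCl/DTT/glycerol buffer for 30 min at room temperature, then washed, crosslinked in 0.1% formaldehyde, proximity-ligated with BsaI/T4 ligase (1 h, 37 °C), PCR-amplified and sequenced on an Illumina NextSeq500. Binding signal is the read frequency of each hexamer for a given factor divided by its frequency in the tag-only sample.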

[2] = target: ETV5 (Homo sapiens, UniProt P41161 1-510); settings: protein: recombinant; tags: N-terminal GST; dsDNA, one strand shown
In short: as §1

[3] = target: HSF1 (Homo sapiens, UniProt Q00613 1-529); settings: protein: recombinant; tags: N-terminal GST; chain copies: 3; dsDNA, one strand shown
In short: as §1

[4] = target: T2, SPIC (Homo sapiens, UniProt Q8N5J4 1-248); settings: protein: recombinant; tags: N-terminal GST; dsDNA, one strand shown
T2 sequence: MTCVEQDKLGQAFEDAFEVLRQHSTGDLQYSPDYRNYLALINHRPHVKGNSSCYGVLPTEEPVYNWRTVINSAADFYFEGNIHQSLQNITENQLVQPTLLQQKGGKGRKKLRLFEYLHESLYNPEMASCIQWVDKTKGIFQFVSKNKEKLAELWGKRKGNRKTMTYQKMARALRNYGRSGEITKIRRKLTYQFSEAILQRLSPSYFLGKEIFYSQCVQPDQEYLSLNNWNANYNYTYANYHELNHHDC
In short: as §1

[5] = target: ELF4 (Homo sapiens, UniProt Q99607 1-663); settings: protein: recombinant; tags: N-terminal GST; dsDNA, one strand shown
In short: as §1

[6] = target: T3, ELK4 (Homo sapiens, UniProt P28324-2 1-405); settings: protein: recombinant; tags: N-terminal GST; dsDNA, one strand shown
T3 sequence: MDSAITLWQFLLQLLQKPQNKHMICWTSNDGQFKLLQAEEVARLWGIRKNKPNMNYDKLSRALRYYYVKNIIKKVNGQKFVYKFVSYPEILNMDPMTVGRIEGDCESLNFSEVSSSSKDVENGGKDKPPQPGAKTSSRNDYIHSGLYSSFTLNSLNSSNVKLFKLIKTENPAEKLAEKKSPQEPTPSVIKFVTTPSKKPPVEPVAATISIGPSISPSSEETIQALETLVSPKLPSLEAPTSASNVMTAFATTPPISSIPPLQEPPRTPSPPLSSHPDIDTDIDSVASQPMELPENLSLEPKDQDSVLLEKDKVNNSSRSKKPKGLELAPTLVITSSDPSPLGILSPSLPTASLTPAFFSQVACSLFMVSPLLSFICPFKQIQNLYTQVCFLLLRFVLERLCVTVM
In short: as §1

[7] = target: T4, ETV2 (Homo sapiens, UniProt O00321 1-342); settings: protein: recombinant; tags: N-terminal GST; dsDNA, one strand shown
T4 sequence: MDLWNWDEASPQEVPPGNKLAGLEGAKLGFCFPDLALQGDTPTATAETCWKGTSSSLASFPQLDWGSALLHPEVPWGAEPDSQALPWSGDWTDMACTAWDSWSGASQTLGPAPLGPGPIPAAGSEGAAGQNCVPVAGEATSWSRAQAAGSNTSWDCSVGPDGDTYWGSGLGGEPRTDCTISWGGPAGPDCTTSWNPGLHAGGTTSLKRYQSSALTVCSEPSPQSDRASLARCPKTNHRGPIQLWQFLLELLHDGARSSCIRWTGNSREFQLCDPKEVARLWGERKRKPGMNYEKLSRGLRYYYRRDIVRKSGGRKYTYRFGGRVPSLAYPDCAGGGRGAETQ
In short: as §1

[8] = target: T5, ELF3 (Homo sapiens, UniProt P78545 1-371); settings: protein: recombinant; tags: N-terminal GST; dsDNA, one strand shown
T5 sequence: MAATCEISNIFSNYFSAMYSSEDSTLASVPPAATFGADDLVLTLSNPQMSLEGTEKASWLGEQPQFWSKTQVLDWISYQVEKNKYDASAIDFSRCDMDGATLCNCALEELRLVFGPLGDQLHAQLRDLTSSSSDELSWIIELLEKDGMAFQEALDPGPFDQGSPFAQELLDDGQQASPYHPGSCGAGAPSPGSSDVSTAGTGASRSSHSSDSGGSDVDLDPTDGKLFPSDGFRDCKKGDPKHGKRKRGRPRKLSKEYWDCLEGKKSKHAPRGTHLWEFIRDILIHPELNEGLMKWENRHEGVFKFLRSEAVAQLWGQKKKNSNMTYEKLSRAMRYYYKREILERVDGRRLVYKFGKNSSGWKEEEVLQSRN
In short: as §1

[9] = target: CRX (Homo sapiens, UniProt O43186 1-299); settings: protein: recombinant; tags: N-terminal GST; dsDNA, one strand shown
In short: as §1

[10] = target: ETV1 (Homo sapiens, UniProt P50549 1-477); settings: protein: recombinant; tags: N-terminal GST; dsDNA, one strand shown
In short: as §1

ELF4, sequence (Q99607 whole entry): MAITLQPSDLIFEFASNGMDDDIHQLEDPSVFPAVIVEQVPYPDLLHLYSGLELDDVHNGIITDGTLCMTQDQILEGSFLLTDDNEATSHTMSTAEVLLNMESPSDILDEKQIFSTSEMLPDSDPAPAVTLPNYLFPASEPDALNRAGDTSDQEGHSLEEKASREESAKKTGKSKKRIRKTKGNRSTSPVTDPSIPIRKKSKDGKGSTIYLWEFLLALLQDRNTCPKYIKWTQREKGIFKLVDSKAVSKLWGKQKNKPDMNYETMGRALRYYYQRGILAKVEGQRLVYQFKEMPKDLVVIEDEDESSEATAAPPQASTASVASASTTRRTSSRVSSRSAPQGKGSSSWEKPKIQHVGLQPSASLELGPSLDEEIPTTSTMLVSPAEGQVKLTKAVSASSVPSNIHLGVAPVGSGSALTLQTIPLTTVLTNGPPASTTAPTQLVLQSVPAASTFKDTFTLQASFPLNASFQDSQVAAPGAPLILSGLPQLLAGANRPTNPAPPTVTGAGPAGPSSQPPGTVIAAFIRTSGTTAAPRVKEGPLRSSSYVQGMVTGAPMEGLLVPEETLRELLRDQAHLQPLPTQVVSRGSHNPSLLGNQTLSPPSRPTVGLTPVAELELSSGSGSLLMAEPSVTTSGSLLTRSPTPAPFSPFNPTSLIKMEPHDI
CRX, sequence (O43186 whole entry): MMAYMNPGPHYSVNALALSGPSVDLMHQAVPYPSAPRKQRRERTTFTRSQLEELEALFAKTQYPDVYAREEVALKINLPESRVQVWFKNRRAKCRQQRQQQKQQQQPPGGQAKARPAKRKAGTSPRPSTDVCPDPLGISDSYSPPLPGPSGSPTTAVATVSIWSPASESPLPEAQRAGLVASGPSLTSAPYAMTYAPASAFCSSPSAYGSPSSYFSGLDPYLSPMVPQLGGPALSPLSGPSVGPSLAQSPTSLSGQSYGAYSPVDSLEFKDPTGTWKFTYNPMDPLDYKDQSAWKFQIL
ETV5, sequence (P41161 whole entry): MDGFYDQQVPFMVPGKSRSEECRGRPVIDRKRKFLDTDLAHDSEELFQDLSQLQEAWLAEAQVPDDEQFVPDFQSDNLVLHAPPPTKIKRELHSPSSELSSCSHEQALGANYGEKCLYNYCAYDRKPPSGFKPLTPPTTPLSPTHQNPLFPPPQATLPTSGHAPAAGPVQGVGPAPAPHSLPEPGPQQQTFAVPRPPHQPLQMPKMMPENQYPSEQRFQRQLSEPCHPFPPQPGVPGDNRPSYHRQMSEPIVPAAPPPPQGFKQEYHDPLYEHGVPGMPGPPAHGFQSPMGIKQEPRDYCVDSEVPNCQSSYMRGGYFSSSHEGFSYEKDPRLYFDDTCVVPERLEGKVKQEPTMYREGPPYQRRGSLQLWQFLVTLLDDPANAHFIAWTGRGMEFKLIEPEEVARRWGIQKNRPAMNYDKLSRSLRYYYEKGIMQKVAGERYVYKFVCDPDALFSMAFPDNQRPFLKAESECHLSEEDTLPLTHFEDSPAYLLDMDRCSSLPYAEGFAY
HSF1, sequence (Q00613 whole entry): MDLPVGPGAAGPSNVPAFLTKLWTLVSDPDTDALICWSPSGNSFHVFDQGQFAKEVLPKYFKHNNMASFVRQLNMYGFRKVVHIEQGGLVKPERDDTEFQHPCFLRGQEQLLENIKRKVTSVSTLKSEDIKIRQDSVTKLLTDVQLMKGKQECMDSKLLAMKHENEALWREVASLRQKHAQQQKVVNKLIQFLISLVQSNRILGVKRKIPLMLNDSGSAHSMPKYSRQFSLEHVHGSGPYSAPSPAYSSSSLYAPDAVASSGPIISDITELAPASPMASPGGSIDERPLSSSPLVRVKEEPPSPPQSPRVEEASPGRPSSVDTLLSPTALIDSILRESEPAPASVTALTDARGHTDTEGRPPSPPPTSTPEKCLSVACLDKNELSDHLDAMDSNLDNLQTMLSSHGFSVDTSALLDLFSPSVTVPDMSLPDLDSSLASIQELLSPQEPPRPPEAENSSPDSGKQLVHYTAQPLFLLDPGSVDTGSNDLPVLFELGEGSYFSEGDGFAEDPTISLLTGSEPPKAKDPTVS
ETV1, sequence (P50549 whole entry): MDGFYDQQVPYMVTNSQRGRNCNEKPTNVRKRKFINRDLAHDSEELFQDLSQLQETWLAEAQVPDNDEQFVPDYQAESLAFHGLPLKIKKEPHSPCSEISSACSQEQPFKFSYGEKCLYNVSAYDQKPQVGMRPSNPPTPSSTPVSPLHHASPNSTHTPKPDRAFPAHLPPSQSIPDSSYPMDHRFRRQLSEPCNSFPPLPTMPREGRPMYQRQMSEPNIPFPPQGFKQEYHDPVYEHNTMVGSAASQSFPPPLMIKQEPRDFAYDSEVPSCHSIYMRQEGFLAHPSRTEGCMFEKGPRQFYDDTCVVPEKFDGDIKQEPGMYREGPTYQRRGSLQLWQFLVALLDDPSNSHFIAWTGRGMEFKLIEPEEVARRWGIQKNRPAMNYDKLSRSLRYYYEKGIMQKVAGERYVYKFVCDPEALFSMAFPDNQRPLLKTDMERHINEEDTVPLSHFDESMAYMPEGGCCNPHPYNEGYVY

**Q.** For TTAAAC, which binding signal [1] is on record?
**A.** 1.21 fold enrichment (6-mer frequency, TF over GST control)

**Q.** And the binding signal [2]?
**A.** 1.29 fold enrichment (6-mer frequency, TF over GST control)

**Q.** And the binding signal [3]?
**A.** 1.7 fold enrichment (6-mer frequency, TF over GST control)

**Q.** What about the binding signal [4] of the same sequence?
**A.** 1.05 fold enrichment (6-mer frequency, TF over GST control)

**Q.** And the binding signal [5]?
**A.** 1.21 fold enrichment (6-mer frequency, TF over GST control)

**Q.** And the binding signal [6]?
**A.** 1.26 fold enrichment (6-mer frequency, TF over GST control)

**Q.** What about the binding signal [7] of the same sequence?
**A.** 1.26 fold enrichment (6-mer frequency, TF over GST control)

**Q.** What about the binding signal [8] of the same sequence?
**A.** 1.19 fold enrichment (6-mer frequency, TF over GST control)

**Q.** What about the binding signal [9] of the same sequence?
**A.** 2.58 fold enrichment (6-mer frequency, TF over GST control)

**Q.** What about the binding signal [10] of the same sequence?
**A.** 1.24 fold enrichment (6-mer frequency, TF over GST control)
